Bioassay records as filed in PubChem.
aSyn rescue – alpha-synuclein toxicity inhibition in yeast; Yeast expressing alpha-synuclein, growth rescue, BacTiter-Glo, 24 h; Potency, µM (highest dose often 46.1 µM), hits mostly activators; 0.14% of 370,000 active; AID 652106; also: nearly all actives have a fitted effect of over 65% in size
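Readout is rescue of growth in alpha-synuclein-expressing yeast, so inhibitors of toxicity appear as activators. Growth after 24 hr at 30 deg C in galactose medium is quantified by luminescence.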
TDP-43 yeast inh – TDP-43 toxicity inhibition in yeast; TDP-43 expressing yeast growth rescue, BacTiter-Glo, 24 h; Potency, µM (highest dose often 46.1 µM), hits mostly activators; 1.8% of 410,000 active; AID 652104; also: nearly all actives have a fitted effect of over 50% in size
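Galactose-induced TDP-43 yeast, OD600=0.02, compound pinned; 24 hr, 30 deg C; BacTiter-Glo luminescence for growth. Inhibitors of TDP-43 toxicity read as activators.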
Abeta rescue – A-beta toxicity reversal in yeast; AID 1347071; yeast expressing A-beta42, growth rescue, OD600, 48 h; response scale: 0% DMSO, 100% iron-clioquinol control; Potency, µM (doses to about 46.1 µM), hits mostly activators; 0.063% of 410,000 active; also: nearly all actives have a fitted effect of over 55% in size
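Yeast growth medium received pinned compounds, then yeast cells expressing toxic A-beta were added; plates incubated at 30 C for 48 hr. Growth read as absorbance at 600 nm, normalized to DMSO and equimolar FeCl3 plus clioquinol controls.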
Mito fusion act – mitochondrial division inhibition or fusion activation; S. cerevisiae fusion-defective mutant growth rescue, CellTiterGlo 48 h; Potency, µM (series often up to 46.1 µM), usual class: activators; 0.23% of 320,000 active; AID 485298; also: nearly all actives have a fitted effect of over 45% in size
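Read-out: ATP-based luminescence (CellTiterGlo, 10 min ambient) reporting growth of fusion-defective ts yeast after 48 hours at 37C on glycerol/ethanol YPEG medium in the presence of compound.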
FUS suppressor – suppressors of FUS proteinopathy in yeast; S. cerevisiae FUS-expressing, growth rescue, OD600, 24 h; Potency, µM (series often up to 76.6 µM), hits mostly activators; 0.24% of 390,000 active; AID 1347120; also: nearly all actives have a fitted effect of over 55% in size
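Galactose (2%) drives FUS expression in yeast precultured in raffinose; seeding density OD 0.005. Test compounds incubated 24hr at 30C and 99% humidity before absorbance at 600 nm was measured.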
A-T KAP1 phos – candidate therapy for ataxia-telangiectasia; 0.19% of 320,000 active; F2112 A-T fibroblasts, KAP-1 phosphorylation AlphaLISA; neocarzinostatin DNA damage 30 min before lysis; Potency, µM (doses to about 57.5 µM), actives largely listed as activators; also: nearly all actives have a fitted effect of over 45% in size
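hTERT-immortalized A-T patient fibroblasts (F2112), 500 cells/well in OPTI-MEM, 1% FBS, got compounds for 60 min, then NCS for 30 min at 37C. Lysates were then assayed for phospho-KAP-1 by AlphaLISA (anti-pKAP1 donor, anti-KAP1 acceptor beads), 6 hr at 25C.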
Hits are given with their value; – = inactive; ? = inconclusive; · = no result given; [ ] = dose if it differs, or a comment. This is a sample that favours compounds with a hit; in the whole collection about 2.4% have one here. Calls follow the shape of the dose curve; as a rule, active = well fitted curve in the direction sought with a large enough effect; inconclusive = small, poorly fitted or top-dose-only effect, or another doubt; inactive = no such curve, though single readings can be large; an effect the other way counts as inactive or inconclusive.

SMILES	aSyn rescue	TDP-43 yeast inh	Abeta rescue	Mito fusion act	FUS suppressor	A-T KAP1 phos
CC1CCCCN1CCCNC(=O)c1cc(Sc2cccc(Cl)c2)nc2ccccc12 (stereo not drawn)	·	–	–	·	–	·
COc1ccccc1C(=O)NNC1=C(C(=O)C(F)(F)F)CCC1	3.5µM	–	?	–	–	–
Clc1cccc(Nc2ncnc3c2nc2n3CCCCC2)c1	·	16µM	–	·	–	·
COC(=O)[C@@]12CCCCN1[C@H](c1ccc(-c3ccc4c(c3)OCO4)c(OC)c1)[C@@H]1C(=O)N(C)C(=O)[C@@H]12	–	12.6µM	–	?	11.2µM	–
O=S1(=O)CC2c3ccccc3CN2CN1Cc1ccccc1 (stereo not drawn)	·	·	·	·	–	·
O=C(Nc1ccsc1C(=O)O)c1cccc(Oc2ccccc2)c1	–	–	–	–	–	–
O=C(Cn1nc(-c2ccccc2)c2ccccc21)Oc1ccccc1	·	·	·	·	–	·
Cc1ccccc1OCc1nc2c3cnn(-c4cccc(F)c4)c3ncn2n1	·	–	–	·	–	·
COc1cccc(NC(=O)N2CCN(c3cccc(C)c3C)CC2)c1	–	12.6µM	–	–	–	–
CCC(=O)N(C)CCc1cc2c(c(OC)c1/C=N/NC(=O)[C@H]1C[C@@H]1c1ccccc1)OCO2	?	–	–	–	–	–
Cc1nnc(SCC(=O)N2c3ccccc3C(C)(c3ccccc3)CC2(C)C)s1 (stereo not drawn)	–	?	–	16µM	·	–
Cc1nc(N2CCOCC2)c2c3c(sc2n1)CCC3	–	–	–	–	–	–
COc1ccc(NC(=O)N2c3ccc(OC)cc3C(C)=CC2(C)C)cc1	–	–	–	·	–	–
Cc1nc(N2CCCC2)ncc1C(=O)NCc1cccc(Cl)c1	·	14µM	–	·	–	·
COc1ccc2sc(-c3ccc(N(C)C)cc3)c(C#Cc3cncn3C)c2c1	–	–	–	·	?	32µM
OC(c1ccc(F)c(F)c1)c1nc(-c2cccs2)cs1 (stereo not drawn)	–	22.4µM	–	·	–	·
CC1=NN(c2ccccc2)C(=O)/C1=C\C=C\c1ccccc1	–	–	–	–	–	–
Cc1ccc(C)c2sc(N3CCN(C(=O)c4ccc([N+](=O)[O-])o4)CC3)nc12	–	–	–	20µM	–	–
COc1cc(NC(=O)C2CC(c3c(F)cccc3Cl)=NO2)cc(OC)c1OC (stereo not drawn)	–	–	–	–	–	–
O=C(CSCc1ccccc1Cl)N1CCN(c2ccc(F)cc2)CC1	·	14.1µM	–	·	–	·
O=C(COC(=O)C1(c2ccccc2F)CCCC1)NCc1ccc2c(c1)OCO2	–	16µM	–	?	·	–
O=C(Cn1nnc(-c2ccc(N3CCOCC3)cc2)n1)c1cccc(F)c1	·	·	·	·	–	·
COc1ccc(N2CCN(c3ncnc4onc(-c5ccc(F)cc5)c34)CC2)cc1	·	–[9.22 µM]	–	·	–	·
Cc1ccc(S(=O)(=O)NCc2ccc3c(c2)OCO3)cc1C	–	17.8µM	–	–	–	–
CC1(C)CC(=O)C(CC(=O)NC2CCCc3ccccc32)C(=O)C1 (stereo not drawn)	–	25.1µM	–	–	–	–
SMILES	aSyn rescue	TDP-43 yeast inh	Abeta rescue	Mito fusion act	FUS suppressor	A-T KAP1 phos
Cc1ccc(NS(=O)(=O)c2cc(-c3cnc(C4CC4)o3)ccc2C)cc1Cl	·	–	–	·	–	·
COc1ccc(OC)c(/C=C2\C=Cc3ccccc32)c1	–	·	·	·	·	·
O=C(Nc1cc(Cl)cc(Cl)c1)c1ccc(F)c(S(=O)(=O)NCc2ccccc2Cl)c1	·	–	–	·	–	·
O=C(Cn1cc(S(=O)(=O)c2ccccc2)c(=O)c2cc3c(cc21)OCO3)Nc1ccc(Cl)cc1	·	–	–	·	?	·
Cc1cc(NC(=O)c2ccccc2F)n(-c2nc3ccccc3[nH]2)n1	–	–	–	–	–	–
COC(=O)c1sc(C(=O)OC)c(C(=O)OC)c1C(=O)OC	–	–	–	–	·	–
CCOC(=O)c1c(N2C(=O)CC(Sc3ccccc3C(=O)O)C2=O)sc(C)c1C (stereo not drawn)	–	14.1µM	?	–	–	–
COc1ccc2nc(N3CCC(C)CC3)c(C#N)cc2c1	–	35µM	–	–	–	–
COc1ccc(-c2coc3c(C(=O)NC4CCCCC4)cccc23)c(C)c1	–	–	–	·	–	·
COC(=O)CN1CCN(C(=O)c2nocc2C)CC1	·	·	·	·	–	·
N#CCCN(Cc1ccccc1)C(=S)Nc1ccc(F)cc1	–	–	–	–	–	–
C[C@H]1[C@@H](OC(=O)Nc2cc(Cl)ccc2Cl)CC[C@@]23CCCN2C(=O)CCC[C@@H]13	·	·	·	·	–	·
CN(C)c1ccc(NC2=C(Cl)C(=O)c3ccccc3C2=O)cc1	–	–[9.22 µM]	–	–	–	–
COc1ccc(Cc2c(-c3ccco3)nc3ccc(Br)cn23)c(C)c1	?	4.5µM	–	·	–	·
O=C(CSc1nnnn1-c1ccccc1)NC1CCCc2ccccc21 (stereo not drawn)	–	11.2µM	?	–	–	–
CC1CCCCC1NC(=O)c1cc2c(=O)n3ccccc3nc2n1C (stereo not drawn)	–	–	–	?	–	?
CCn1nc(C)c2c(-c3ccccc3)cc(=O)n(C(C)C(=O)Nc3ccc(OC)c(OC)c3)c21 (stereo not drawn)	·	–	–	·	–	·
O=C(Cn1nc(Cl)nc1Cl)c1ccc2c(c1)OCCO2	–	11µM	–	–	?	–
Cc1ccc(C=Nc2ccccc2C(N)=O)o1	–	–	–	–	–	–
Fc1ccc(-c2nc3ccc(Br)cn3c2Cc2cccc(Cl)c2)cc1	–	35µM	–	·	–	·
Cc1ccc(Nc2ncc(C(=O)N3CCN(c4cccc(Cl)c4)CC3)c3ccccc23)cc1Cl	·	16µM	–	·	?	·
COc1ccccc1C(=O)NC1(C(F)(F)F)C(=O)Nc2c1c(=O)[nH]c(=O)n2-c1ccc(F)cc1 (stereo not drawn)	–	–	–	·	–	·
Cc1nnc(Sc2nc3ccccc3o2)c2ccccc12	?	14.1µM	–	–	–	–
CC(=O)n1nc(-c2ccccc2)cc1-c1ccccc1	–	12.6µM	–	·	–	·
O=C(COC(=O)Cc1ccc(Cl)cc1Cl)Nc1ccccc1OC(F)F	–	20µM	–	–	–	–
COc1ccc2[nH]c3c(c2c1)CCN1C(=O)C(CC(=O)NCCC2=CCCCC2)C[C@H](C(=O)N(C(C)C)C(C)C)[C@@]31C (stereo partly drawn)	–	?	–	·	?	–
Cc1ccc(Cl)cc1N1CCN(C(=O)c2cnc(N3CCOCC3)c3ccccc23)CC1	·	22µM	–	·	16µM	·
CCCCCn1c(=O)c2ccccc2n2c(=S)[nH]nc12	–	11µM	–	–	–	–
